TRHR PAM = allosteric enhancers of human TRH receptor; P34981; TRHR cells, fluo-8 calcium fluorescence, EC20 TRH enhancement; enhancement, % at 2 µM; hit rate 0.66% among 360,000; AID 493056; in the data active = enhancement above about 30%; also: 0% is about no effect
Target sequence (P34981 whole entry, looked up): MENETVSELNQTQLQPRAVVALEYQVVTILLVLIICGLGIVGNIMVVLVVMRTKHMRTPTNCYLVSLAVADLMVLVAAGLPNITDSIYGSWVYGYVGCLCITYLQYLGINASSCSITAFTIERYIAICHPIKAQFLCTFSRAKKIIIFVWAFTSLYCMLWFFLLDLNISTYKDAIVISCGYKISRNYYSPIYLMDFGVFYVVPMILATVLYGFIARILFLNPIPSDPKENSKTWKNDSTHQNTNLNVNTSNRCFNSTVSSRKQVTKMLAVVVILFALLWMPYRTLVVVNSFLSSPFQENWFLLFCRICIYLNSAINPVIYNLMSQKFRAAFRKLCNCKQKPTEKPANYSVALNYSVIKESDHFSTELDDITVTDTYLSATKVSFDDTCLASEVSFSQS
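TRHR-expressing cells loaded with fluo-8 calcium dye were read kinetically (ex 480/em 530) during compound addition, then stimulated with an EC20 of TRH (10 nM final). Enhancement of the Gq-mediated intracellular calcium response was scored.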
D1 antag = human D1 dopamine receptor antagonism | hit rate 3.2% among 360,000 | activity change, negative = inhibition, % at 10 µM | AID 504652 | HEK293 TREx D1 cells, calcium flux, dopamine EC80; hits give low values; in the data active = activity change below about -30%; also: % is scaled to controls: 0 for no effect and ±100 for the full control effect
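Calcium flux readout: force-coupled, inducible Hek293 Trex D1 line, cells induced overnight at 30 C with tetracycline, dye-loaded 30–90 min at RT. Antagonism scored against EC80 dopamine challenge given 180 s after compound.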
TRHR ag = activates the human TRH receptor; P34981; TRHR cells, calcium flux fluo-8, FDSS agonist mode; activation, % at 2 µM; hit rate 0.18% among 360,000; AID 493084; also: 0% is about no effect
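TRHR-expressing cells, plated overnight in medium with 10% serum, were loaded with fluo-8 calcium dye at room temperature. After a 10 s baseline, library compound was pin-added and calcium release was recorded kinetically (ex 480/em 530) as agonist response.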
D1 agonist = agonists of human D1 dopamine receptor | P21728 | HEK293 T-REx D1 cells, calcium flux, agonist mode | activation, % at 2 µM | hit rate 1% among 360,000 | AID 504660; also: 0% is about no effect
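Agonism was scored from calcium flux recorded over 180 s (1 read/s) after pintool compound addition, following a 10-cycle baseline. Cells were inducible force-coupled HEK293 TREx D1, plated overnight at 30 C and loaded with no-wash calcium dye.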
D1 potentiator = human D1 dopamine receptor positive modulation; AID 504651; HEK293 TREx D1 cells, calcium flux, dopamine EC20 potentiation; hit rate 0.036% among 360,000; potentiation, % at 10 µM; P21728; in the data active = potentiation above about 30%; also: 0% is about no effect
Starred values were filed as active, the others as inactive; / = no result shown. Most compounds without a hit are left out; they make up all but 4.6% or so of the library. Rule as the data show it, unless noted: active = activation above about 30%; inactive = the rest.

SMILES	TRHR PAM	D1 antag	TRHR ag	D1 agonist	D1 potentiator
COc1ccc(Cl)cc1NC(=O)C(C)OC(=O)C1=NNC(=O)CC1 (stereo not drawn)	2.4	-65.6*	0.0	-0.5	-2.5
COc1cc(Nc2ncc3c(n2)CCN(Cc2cc(F)cc(F)c2)C3)cc(OC)c1	-5.4	3.1	1.2	0.1	1.6
CN1CCN(c2ccc(Cl)cc2NC(=O)c2cccc(S(=O)(=O)N(C)C)c2)CC1	-1.1	-3.9	2.5	41.1*	0.1
CSc1nc(-c2ccc(Cl)cc2Cl)[nH]c(=O)c1C#N	-3.5	3.6	-0.5	2.2	3.0
CCOC(=O)N1CCN(CCC(=O)c2ccc(OC)cc2)CC1	7.4	-34.8*	0.3	-1.8	5.8
COc1ccc(CCC(=O)NCCc2ccc(OC)c(OC)c2)cc1	8.2	-6.7	-1.1	4.5	-9.9
COc1ccc(C(=O)/C(C#N)=N/Nc2cccc([N+](=O)[O-])c2)cc1	-13.9	-32.5*	1.0	19.8	-8.7
Cc1nn(Cc2ccc(Br)cc2)c(C)c1NC(=O)c1nn(C)cc1Cl	30.9*	-39.1*	-0.6	6.6	8.8
COc1cc(OC)cc(C(=O)NCc2ccc3c(c2)CCN3C(=O)c2ccccc2)c1	0.2	12.1	-0.8	2.4	-3.8
CC1CCN(CCOCCOc2ccccc2Br)CC1	7.2	-47.9*	1.1	5.2	-3.0
O=C(c1ccoc1)N1CCCC(N2CCN(c3cccc(Cl)c3)CC2)C1 (stereo not drawn)	-8.0	-46.1*	-0.5	4.0	-5.2
CCN1C(=NCc2ccc(OC)cc2)N[C@@H](c2ccccc2)[C@H](C(=O)OC)[C@H]1C	30.8*	-2.4	0.2	3.3	3.3
O=c1c2[nH]c3cc(Br)sc3c2cnn1Cc1ccccc1F	-0.8	6.4	-2.4	2.0	3.0
CC1CC(C)CN(CCCNC(=O)c2cc3c(s2)-c2ccccc2OC3)C1 (stereo not drawn)	9.0	1.0	1.8	7.3	-1.9
CC(=O)N1CCc2c(sc3c2c(=O)n(CCc2ccccc2)c(=O)n3Cc2cccc(C)c2)C1	1.7	-13.3	0.9	6.5	-5.2
Cc1cc(C)nc(NC(=O)/C=C/c2ccccc2Cl)c1	-2.1	-70.5*	-1.2	1.3	6.0
CCOc1ccccc1N(CC(=O)N/N=C(\C)c1cccc(Br)c1)S(C)(=O)=O	1.1	-2.8	-2.0	-0.5	11.4
Cc1[nH]c2c(Br)cccc2c1[C@H]1[C@@H](CC#N)C1(C)C	32.2*	2.6	0.0	5.0	-3.9
CCN1CCN(CCCNC(=O)c2cc3c(s2)-c2ccccc2OC3)CC1	-5.8	41.3	-0.1	-0.1	-12.6
Cc1sc2ncn(CC(=O)NCC3COc4ccccc4O3)c(=O)c2c1S(=O)(=O)N1CCCCC1 (stereo not drawn)	-11.2	-36.8*	-0.5	1.7	2.4
CCN(c1ccc(OC)cc1)S(=O)(=O)c1ccc(-c2ccc(=O)[nH]n2)o1	1.4	-41.4*	2.1	7.9	4.8
O=C(COc1ccc2c(c1)CCC2)N1CCN(c2cccc(C(F)(F)F)c2)CC1	19.7	-44.1*	-0.1	8.0	-1.8
CCC1CN(C(=O)N2CCC(C(=O)NCc3cccc(C)c3)CC2)c2ccccc2O1 (stereo not drawn)	-4.8	-31.9*	-0.1	0.5	-1.9
Cc1nc(Br)c(Br)c(C)c1Br	1.0	-30.7*	1.1	5.1	-8.9
CC/C(=N/Nc1ccccc1)c1cnnc(-c2ccccc2)n1	1.3	-11.9	-0.6	-2.6	-4.2
SMILES	TRHR PAM	D1 antag	TRHR ag	D1 agonist	D1 potentiator
CCOc1ccc(C(=O)c2cn(CC(=O)Nc3ccc(F)c(F)c3)c3cc4c(cc3c2=O)OCCO4)cc1	-3.8	11.8	2.4	1.4	-0.1
COC(=O)c1cccc(NC(=O)Nc2ccc(Cl)c(Cl)c2)c1	3.0	-18.5	0.3	11.3	-6.0
COC(=O)Cn1c(=O)n(CCc2ccccc2)c(=O)c2c3c(sc21)CCCC3	13.0	-3.9	0.5	2.0	-6.0
CCc1ccccc1Nc1nc2ccccc2c2nncn12	-3.0	3.6	-0.2	4.1	-0.7
Cc1nnc(SCC(=O)Nc2ccccc2NC(=O)CSc2nnc(C)s2)s1	2.9	-33.2*	-0.1	0.0	-7.2
Cc1nn(Cc2ccc(C(=O)Nc3ccccc3C(F)(F)F)o2)c(C)c1Br	-8.4	-65.1*	0.7	24.5	-4.5
COc1ccccc1N1N=C(C(=O)c2ccccc2)C2C(=O)N(c3ccc(Br)cc3)C(=O)C21 (stereo not drawn)	-2.8	-8.8	12.3	46.1*	0.4
CC(Oc1ccccc1)C(=O)Nc1cccc(-c2nc3ccccc3[nH]2)c1 (stereo not drawn)	3.1	-40.3*	0.4	13.9	-8.8
CCCC(C)NC(=O)c1cccc(Oc2ccccc2)c1 (stereo not drawn)	5.9	5.8	-1.6	32.7*	-5.3
CCc1ccc2[nH]c(=O)c(C(c3nnnn3Cc3ccccc3)N3CCOCC3)cc2c1 (stereo not drawn)	3.1	1.4	-0.2	-0.4	-3.5
Cn1c(=O)c2c(nc(CN3CCN(C(=O)c4ccco4)CC3)n2CCc2ccccc2)n(C)c1=O	-1.3	-73.9*	-0.6	0.2	1.5
CCOc1ccccc1CNC(=O)c1cc2oc3ccccc3c2n1CC	-3.5	-42.8*	0.5	1.1	-6.3
COC1=C/C(=C/c2c(N)n3cc(C)sc3nc2=O)C=CC1=O	14.8	4.5	8.5	30.3*	-4.0
Cc1ccc(C)c(NC(=O)CSc2cccc3cccnc23)c1	-8.7	5.8	-0.4	1.0	-1.9
O=C1CC(c2ccc(S(=O)(=O)NC3CC3)cc2)CN1 (stereo not drawn)	-3.9	-13.7	0.7	1.4	-1.3
CC1CCCC(NC(=O)C2CCCN2S(=O)(=O)c2cccc3nsnc23)C1C (stereo not drawn)	35.6*	17.4	1.1	1.6	/
O=C(Nc1ccc(NC(=O)c2ccco2)cc1)c1ccco1	31.3*	-2.0	1.2	0.5	2.0
CC(C)OCCCN1C(=O)c2[nH]nc(-c3ccccc3O)c2C1c1ccc(OCc2ccccc2)cc1 (stereo not drawn)	8.8	1.0	0.9	-0.7	3.3
CC1CCCC(NC(=S)Nc2ccc(SC(F)F)cc2)C1C (stereo not drawn)	4.9	-43.9*	-0.4	18.3	-9.4
Cc1cc(OCC(O)CN(CCO)CCO)ccc1Cl (stereo not drawn)	-4.1	10.5	0.0	0.8	6.9
Cc1ccsc1/C=C/c1n[nH]c(=O)c(C#N)c1C	-5.6	-32.8*	0.4	-0.1	0.0
